Assay [1] can be described thus: inhibitors of TNFa-induced NFkB p65 translocation, primary screen, imaging, HUVEC, MLSMR starter and 10KST1 sets (AID 438;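 active = inhibition above 20% together with a positive visual image hit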;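 also: compound added about 3h40 before a 20 min TNFalpha stimulation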;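 as to inhibition: signal is the nuclear over cytoplasmic p65 intensity ratio per well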). To be noted: HUVEC TNFa-induced p65 nuclear translocation; cell count: measured here: nuclei count (cytotoxicity indicator), at 2.08 µM; inhibition: at 2 µM, stronger effect = higher value, 0% TNFa-plus-vehicle, 100% no-TNFa wells.
Assay [2] is described as follows: reduction of polyQ htt aggregates in cells – imaging, exon1htt(103Q)mCFP cells, high-content imaging, primary screen (AID 483;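 active = visual image review flags a hit and inhibition of aggregation exceeds 20%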;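 also: compound exposure lasted 3 days before fixation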;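 as to nuclei count: percent of the per-plate median nuclei count of sample wells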). To be noted: exon1htt(103Q)mCFP cell line, aggregate imaging, at 2 µM; inhibition of aggregation: stronger effect = higher value; nuclei count: measured here: cell count, toxicity.
Assay [3] is described as follows: endothelial E-selectin expression blockers – imaging, HUVEC, immunofluorescence, MLSMR starter and 10KST1 sets, primary screen (AID 487;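 active = visually confirmed hit in the image check and inhibition above 20%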;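 as to inhibition: signal is fraction of cell area covered by stained E-selectin grains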;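 as to nuclei count: 100% = median nuclei count of all wells on the same plate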). As to conditions: HUVEC TNFalpha-induced E-selectin immunofluorescence imaging, at 2 µM; inhibition: stronger effect = higher value; nuclei count: measured here: cell number, toxicity.
Assay [4] addresses Voltage-gated potassium channel subunit beta-2 (Rattus norvegicus) (UniProt P62483). Nature of the assay: inhibitors of rat Kvbeta2 reductase activity – biochemical, NADPH fluorescence, primary screen (AID 622;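 active = fluorescence slope higher than the sample average by over 3 SD, cut at about -0.22 in these data, passing the limit was not always enough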;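 also: slope of raw intensity against log time taken from 70 to 1610 s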). To be noted: recombinant KvBeta, 4-cyanobenzaldehyde reduction, at 10 µM, stronger effect = higher value.
For assay [5] the target is unchanged. Description: enhancers of rat Kvbeta2 NADPH turnover – biochemical, NADPH fluorescence, primary screen (AID 623;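 active = NADPH fluorescence slope more negative than the mean of all samples by about 3 SD, 99.7% confidence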;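 also: fluorescence intensity change per second fitted from 20 to 320 s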). To be noted: Recombinant KvBeta, NADPH fluorescence decrease slope, 10 min; at 10 µM; stronger effect = lower value.
The target of assay [6] is Alpha-2C adrenergic receptor (Homo sapiens) (UniProt P18825). Nature of the assay: compounds altering alpha2C-coupled GIRK flux – cell-based, HEK293 alpha2C/GIRK1/2, thallium flux, primary screen (AID 624).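 Also: slope of fluorescence ratio to pre-addition baseline per second over 15 to 24 s.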 To be noted: thallium flux BTC fluorescence, at 10 µM, actives lie on both sides.
Sequence of Alpha-2C adrenergic receptor (Homo sapiens) (P18825 whole entry, looked up): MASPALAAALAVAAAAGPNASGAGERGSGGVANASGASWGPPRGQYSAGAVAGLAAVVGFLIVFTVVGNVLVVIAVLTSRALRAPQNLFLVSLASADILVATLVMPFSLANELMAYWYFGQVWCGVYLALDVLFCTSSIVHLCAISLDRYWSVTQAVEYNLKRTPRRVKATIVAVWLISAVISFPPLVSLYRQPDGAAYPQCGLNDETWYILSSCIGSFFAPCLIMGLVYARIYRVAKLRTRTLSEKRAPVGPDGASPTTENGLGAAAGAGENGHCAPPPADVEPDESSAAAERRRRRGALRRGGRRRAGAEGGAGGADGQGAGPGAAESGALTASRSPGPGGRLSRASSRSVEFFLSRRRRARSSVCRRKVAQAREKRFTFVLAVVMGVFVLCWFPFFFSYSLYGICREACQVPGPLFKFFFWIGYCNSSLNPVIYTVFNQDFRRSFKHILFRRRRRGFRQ
The nature of assay [7]: blockers of RIG-like receptor reporter activation – cell-based, Sendai virus stimulus, luciferase, 10K MLSCN set, TLR/RLR signaling modifier project, primary screen (AID 602276;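 active = inhibition at or above 50% at 10 µM; inactive = inhibition below 50%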;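 also: firefly luciferase from ISG56 promoter only with Renilla not read in this screen; 0% = Sendai virus plus DMSO and 100% = medium plus DMSO without virus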). As to conditions: HEK293 RL24 IRF3 luciferase reporter, at 10 µM, stronger effect = higher value.
Assay [8] can be described thus: TLR3 IRF3 reporter activation blockers – cell-based, poly I:C stimulus, luciferase, 10K MLSCN set, primary screen (AID 602277;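 active = inhibition of the reporter signal at or above 50%; inactive = inhibition below 50%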). To be noted: HEK293-TLR3 RL24 IRF3 luciferase reporter, at 10 µM, stronger effect = higher value. Background: In a reporter assay the amount or activity of a reporter protein is the signal.

Activity calls are given as the source filed them.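 The calls were made as follows, unless noted: active = fluorescence slope after compound addition differing from the mean of all screened samples at 99.7% confidence, in either direction; inactive = the rest.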

Sequence of Voltage-gated potassium channel subunit beta-2 (Rattus norvegicus) (P62483 whole entry, looked up): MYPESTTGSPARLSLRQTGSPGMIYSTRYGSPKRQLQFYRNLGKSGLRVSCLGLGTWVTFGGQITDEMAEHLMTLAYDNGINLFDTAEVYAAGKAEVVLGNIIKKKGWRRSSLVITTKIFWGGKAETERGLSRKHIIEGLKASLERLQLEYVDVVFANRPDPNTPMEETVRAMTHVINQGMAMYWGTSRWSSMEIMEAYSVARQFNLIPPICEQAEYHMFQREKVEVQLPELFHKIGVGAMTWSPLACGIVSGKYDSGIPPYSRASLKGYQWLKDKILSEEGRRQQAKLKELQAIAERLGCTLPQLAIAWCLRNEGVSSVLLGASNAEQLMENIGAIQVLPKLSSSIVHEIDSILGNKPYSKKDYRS

For the compound `c1cncc(-c2nnc3n2N=C(c2cccs2)CS3)c1`, the cell count in assay [1] worked out at 523. Also, the inhibition (as a rule, the drop in the measured response relative to a control, in per cent) is 4.8% (inactive) in assay [1], -28.3% (inactive) in assay [3], 5.28% (inactive) in assay [7] and 17.3% (inactive) in assay [8]. Moreover, in assay [2], the inhibition of aggregation was 7.7% (inactive). Also, the nuclei count in assay [2] came to 96.4%; in assay [3], 107%. Moreover, the fluorescence slope in assay [4] is -0.331 (inactive). The NADPH fluorescence slope in assay [5] is 5.7e-06 (inactive). Also, the slope in assay [6] was 0.00392 (inactive).
Consider `CN1CCN(Cc2nc3c(c(=O)[nH]c(=O)n3C)n2CCc2ccccc2)CC1`, for which the cell count in assay [1] was 632. In addition, the inhibition in assay [1] is 7.4% (inactive); in assay [3], -34.7% (inactive); in assay [7] it was 3.33% (inactive); in assay [8], 39.3% (inactive). In addition, the inhibition of aggregation in assay [2] is 6.7% (inactive). Also, the nuclei count was determined as 99.2% in assay [2] and 119% in assay [3]. In addition, the fluorescence slope in assay [4] was -0.436 (inactive). The NADPH fluorescence slope in assay [5] is -1.6e-05 (inactive). Also, the slope in assay [6] was 0.00646 (inactive).
With `CCOc1ccc(C(=O)N2CCN(c3ccccc3)CC2)cc1OCC`, the cell count in assay [1] came out at 196. In addition, the inhibition in assay [1] was -16.9% (inactive); in assay [3], -17.5% (inactive); in assay [7] it was 16% (inactive); in assay [8] it was 9.44% (inactive). The inhibition of aggregation in assay [2] is 20.3% (inactive). Further, the figures for the nuclei count in assay [2] and in assay [3] were 97.1% and 100%, respectively. The fluorescence slope in assay [4] is -0.561 (inactive). Moreover, the NADPH fluorescence slope in assay [5] was 9.3e-05 (inactive). Further, in assay [6], the slope was 0.00618 (inactive).
In the case of `Cc1ccc(-c2nnn(CC(=O)N(Cc3ccco3)C(C(=O)NC(C)(C)C)c3cccs3)n2)o1` (centres undefined), the cell count in assay [1] came out at 643. The inhibition in assay [1] was 3.5% (inactive); in assay [3], -43.9% (inactive); in assay [7], 9.52% (inactive); in assay [8] it was 12.3% (inactive). In addition, in assay [2], the inhibition of aggregation is 4.8% (inactive). Besides, the nuclei count in assay [2] was found to be 85.8%; in assay [3], 117%. The fluorescence slope in assay [4] was -0.595 (inactive). Also, the NADPH fluorescence slope in assay [5] was -7.2e-05 (inactive). For the same compound, in assay [6], the slope is 0.00341 (inactive).
For the compound `Cc1ccc(C)c2[nH]c(=O)c(CN(CCN3CCCC3)C(=O)Nc3cccc(Cl)c3)cc12`, the cell count in assay [1] was 562. Also, the inhibition was -4.7% (inactive) in assay [1], -35.9% (inactive) in assay [3], -139% (inactive) in assay [7] and 78.9% (active) in assay [8]. In addition, the inhibition of aggregation in assay [2] is 13.8% (inactive). In addition, the figures for the nuclei count in assay [2] and in assay [3] were 67.7% and 94.3%, respectively. For the same compound, in assay [4], the fluorescence slope was -0.544 (inactive). Further, in assay [5], the NADPH fluorescence slope was -6.8e-05 (inactive). Further, the slope in assay [6] is 0.00448 (inactive).
Consider `Cc1ccc(-c2nc3ccccc3[nH]2)s1`, for which the cell count in assay [1] was determined as 362. For the same compound, the inhibition in assay [1] was -13.1% (inactive); in assay [3] it was -72.7% (inactive); in assay [7] it was -45.9% (inactive); in assay [8], -155% (inactive). Moreover, in assay [2], the inhibition of aggregation is -2.5% (inactive). In addition, the nuclei count in assay [2] was 95.2%; in assay [3], 101%. Moreover, in assay [4], the fluorescence slope is -0.277 (inactive). Also, the NADPH fluorescence slope in assay [5] is -1.4e-05 (inactive). In addition, the slope in assay [6] was 0.00551 (inactive).
On to `COC(=O)c1c(N)sc(C(=O)N2CCOCC2)c1C`, for which the cell count in assay [1] worked out at 261. Also, the inhibition in assay [1] is -5.1% (inactive); in assay [3], 60.2% (inactive); in assay [7] it was -4.15% (inactive); in assay [8] it was -5.07% (inactive). Besides, the inhibition of aggregation in assay [2] is 3% (inactive). Also, the figures for the nuclei count in assay [2] and in assay [3] were 82.3% and 32.3%, respectively. In addition, the fluorescence slope in assay [4] is -0.439 (inactive). Moreover, in assay [5], the NADPH fluorescence slope was -5.8e-06 (inactive). In assay [6], the slope was 0.00581 (inactive).
Regarding `COc1ccc(-c2nc(CSCC(=O)N3CCc4ccccc4C3)c(C)o2)cc1OC`, in assay [1], the cell count was 643. Moreover, the inhibition in assay [1] was 6.9% (inactive); in assay [3], 5.9% (inactive); in assay [7], 8.21% (inactive); in assay [8], 12.7% (inactive). Also, the inhibition of aggregation in assay [2] is -5.2% (inactive). The nuclei count came to 101% in assay [2] and 116% in assay [3]. In addition, in assay [4], the fluorescence slope is -0.603 (inactive). Also, the NADPH fluorescence slope in assay [5] was -1.8e-06 (inactive). For the same compound, the slope in assay [6] is 0.00589 (inactive).
With `Cc1nc2ccccc2c2c1C(=O)N(CCC1=CCCCC1)C2=O`, in assay [1], the cell count is 410. Moreover, the inhibition is 1.6% (inactive) in assay [1], -54.2% (inactive) in assay [3], 11.5% (inactive) in assay [7] and 42.1% (inactive) in assay [8]. For the same compound, the inhibition of aggregation in assay [2] was -3.7% (inactive). Further, the nuclei count in assay [2] was found to be 74.1%; in assay [3] it was 108%. Besides, the fluorescence slope in assay [4] was -0.407 (inactive). The NADPH fluorescence slope in assay [5] is -4.4e-05 (inactive). Further, the slope in assay [6] is 0.00396 (inactive).

Source of the values: PubChem BioAssay.
